Here are results for nine compounds from PubChem BioAssay (NCI).

The panel holds about 83,000 compounds, 20% with a hit somewhere; the sample as a whole holds those more often.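 The test compound was applied at a single concentration to cells in 96-well plates for 48 hours, and percent growth was recorded.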 Unmarked numbers belong to inactive results. The source made the active and inactive calls. The calls were made as follows: active = growth percent below 10; inactive = the rest.

Holding throughout (assay): NCI-60 one-dose screen, 48 h (100 = growth as untreated, 0 = no growth, -100 = all killed)
One test relates to HT29 colon. The conditions noted are these: 10 µM unless noted.
For another test, the system named is SNB-75 CNS. Particulars: 10 µM unless noted.
In the next test the test system is SNB-19 CNS. Particulars: 10 µM unless noted.
The test system of the next test is U251 CNS. The conditions noted are these: 10 µM unless noted.
The next test relates to PC-3 prostate. The conditions noted are these: 10 µM unless noted.
A further test relates to SK-MEL-5 melanoma. Particulars: 10 µM unless noted.
For a further test, the system named is SK-MEL-28 melanoma. Particulars: 10 µM.
A further test has as its system SK-MEL-2 melanoma. Particulars: 10 µM unless noted.
Another test relates to EKVX NSCLC. The conditions noted are these: 10 µM unless noted.
For a further test, the system named is SN12C renal. The conditions noted are these: 10 µM unless noted.
The test system of the next test is UO-31 renal. Particulars: 10 µM unless noted.
The next test has as its system TK-10 renal. The conditions noted are these: 10 µM unless noted.
The next test has as its system ACHN renal. Particulars: 10 µM unless noted.
Another test concerns CAKI-1 renal. Particulars: 10 µM unless noted.
A further test deals with A498 renal. Particulars: 10 µM unless noted.
For a further test, the system named is MOLT-4 leukemia. The conditions noted are these: 10 µM unless noted.
Another test has as its system SR leukemia. Particulars: 10 µM unless noted.
Another test relates to UACC-62 melanoma. The conditions noted are these: 10 µM unless noted.
A further test deals with CCRF-CEM leukemia. Particulars: 10 µM unless noted.
The subject of the next test is LOX IMVI melanoma. Particulars: 10 µM unless noted.

Take `CCN1CCN(C(=S)SCC(=O)Nc2nc3ccc(C)cc3s2)CC1`: the growth in the test on HT29 colon was 102%; in the test with SNB-75 CNS, 89%; in the test with SNB-19 CNS, 102%; with U251 CNS, 110%; in the test with PC-3 prostate, 88.8%; in the test on SK-MEL-5 melanoma, 97.5%. Besides, the growth is 108% in the test on SK-MEL-28 melanoma; 105% with SK-MEL-2 melanoma; 122% in the test with EKVX NSCLC; 99.1% with SN12C renal; 60.6% in the test on UO-31 renal; 111% with TK-10 renal. Besides, the growth in the test with ACHN renal is 103%; with CAKI-1 renal it was 87.2%; in the test with A498 renal it was 126%; in the test with MOLT-4 leukemia, 111%; with SR leukemia, 103%.

Regarding `CCn1c(-c2nonc2Nc2ccc(OC)cc2)nc2ccccc21`, the growth is 102% with HT29 colon; 91.6% in the test on SNB-75 CNS; 111% in the test with SNB-19 CNS; 101% with U251 CNS; 107% in the test with PC-3 prostate; 104% in the test with SK-MEL-5 melanoma. The growth is 96.2% with UACC-62 melanoma; 107% in the test on SK-MEL-28 melanoma; 105% with SK-MEL-2 melanoma; 109% with SN12C renal; 90.1% in the test with UO-31 renal; 101% in the test on TK-10 renal. The growth was 108% with ACHN renal; 102% in the test on CAKI-1 renal; 78.8% in the test on A498 renal; 105% in the test with CCRF-CEM leukemia; 116% in the test with MOLT-4 leukemia; 110% with SR leukemia.

Turning to `O=C(Nc1ccc(Br)cc1F)c1cc(F)ccc1O`, the growth is 18% with HT29 colon; -16.8% (active) in the test with SNB-75 CNS; 19.3% in the test on SNB-19 CNS; 3.38% (active) with U251 CNS; 2.45% (active) with PC-3 prostate; -16.4% (active) in the test with UACC-62 melanoma. Moreover, the growth was 9.8% (active) in the test with LOX IMVI melanoma; 6.8% (active) in the test with SK-MEL-28 melanoma; -29.2% (active) in the test with SK-MEL-2 melanoma; 7.73% (active) in the test with EKVX NSCLC; 3.29% (active) in the test with SN12C renal; 6.93% (active) with UO-31 renal. Further, the growth in the test on TK-10 renal is 3.6% (active); with ACHN renal it was 1.78% (active); in the test with CAKI-1 renal, -16.7% (active); in the test on A498 renal, -68.8% (active); in the test on CCRF-CEM leukemia it was 7.49% (active); in the test on MOLT-4 leukemia, 0.344% (active).

`CCOc1ccc(-c2nonc2NC(=O)c2cccc(C)c2)cc1OCC`: the growth in the test on HT29 colon was 28.3%; with SNB-75 CNS, 89.2%; in the test with SNB-19 CNS it was 90.7%; with U251 CNS, 75%; in the test on PC-3 prostate, 27.4%; with SK-MEL-5 melanoma, 35.2%. For the same compound, the growth with UACC-62 melanoma is 78.4%; with SK-MEL-28 melanoma, 89.5%; in the test with SK-MEL-2 melanoma, 88.6%; with SN12C renal, 70.2%; in the test on UO-31 renal, 70%; in the test with TK-10 renal, 79.2%. Moreover, the growth was 83.9% with ACHN renal; 59.8% in the test with CAKI-1 renal; 23.1% with CCRF-CEM leukemia; 4.22% (active) in the test on MOLT-4 leukemia; -34.7% (active) in the test on SR leukemia.

Turning to `COCCN(C(=O)Cc1cccs1)C(C(=O)NCc1ccc(OC)cc1)c1ccc(C(C)C)cc1` (centres undefined), the growth in the test with HT29 colon is 97.2%; with SNB-75 CNS, 79.7%; with SNB-19 CNS, 106%; in the test on U251 CNS, 97.1%; in the test with PC-3 prostate, 47.5%; in the test on SK-MEL-5 melanoma it was 98.2%. Moreover, the growth with UACC-62 melanoma is 84.8%; in the test on SK-MEL-28 melanoma, 113%; with SK-MEL-2 melanoma it was 102%; with SN12C renal, 89.9%; in the test on UO-31 renal, 82.5%; with TK-10 renal, 115%. The growth in the test with ACHN renal is 87.1%; in the test with CAKI-1 renal, 84.6%; in the test on CCRF-CEM leukemia, 93.9%; in the test with MOLT-4 leukemia it was 80.3%; in the test on SR leukemia it was 74.3%.

With `O=c1oc2ccc(Br)cc2c(=O)n1-c1ccc(I)cc1F`, the growth is 40.1% in the test on HT29 colon; -20.8% (active) with SNB-75 CNS; 18.4% in the test with SNB-19 CNS; 0.947% (active) in the test on U251 CNS; -0.134% (active) in the test on PC-3 prostate; -19.7% (active) in the test with UACC-62 melanoma. The growth in the test with LOX IMVI melanoma is 6% (active); in the test with SK-MEL-28 melanoma, -2% (active); in the test on SK-MEL-2 melanoma it was -32.6% (active); in the test on EKVX NSCLC, 12.5%; in the test on SN12C renal, -1.37% (active); in the test with UO-31 renal it was 7.32% (active). Further, the growth with TK-10 renal is 7.64% (active); in the test on ACHN renal it was 3.46% (active); in the test with CAKI-1 renal, -8.71% (active); in the test with A498 renal it was -70.2% (active); in the test with CCRF-CEM leukemia, 7.41% (active); in the test with MOLT-4 leukemia, -26.3% (active).

On to `Nc1ccc(-c2nn3c(CCC(=O)c4nc5ncccc5[nH]4)nnc3s2)c(O)c1`, for which the growth in the test on HT29 colon is 103%; in the test on SNB-75 CNS, 70.3%; in the test with SNB-19 CNS, 88.2%; in the test on U251 CNS, 103%; in the test with PC-3 prostate, 82.8%; with UACC-62 melanoma, 92.9%. Besides, the growth in the test with LOX IMVI melanoma is 85.2%; in the test on SK-MEL-28 melanoma it was 105%; in the test with SK-MEL-2 melanoma, 100%; in the test on EKVX NSCLC it was 98%; with SN12C renal it was 87.8%; in the test with UO-31 renal it was 68.7%. Also, the growth was 144% in the test with TK-10 renal; 90.5% in the test with ACHN renal; 70.1% in the test with CAKI-1 renal; 75.3% in the test on A498 renal; 94.1% in the test on CCRF-CEM leukemia; 82.8% in the test on MOLT-4 leukemia.

As for `O=C(CCc1nnc2sc(COc3ccccc3)nn12)c1nc2ncccc2[nH]1`, the growth was 106% in the test on HT29 colon; 79.8% in the test with SNB-75 CNS; 100% in the test on SNB-19 CNS; 101% in the test with U251 CNS; 96.5% with PC-3 prostate; 91.8% with UACC-62 melanoma. Besides, the growth in the test with LOX IMVI melanoma was 91.8%; in the test on SK-MEL-28 melanoma, 107%; in the test on SK-MEL-2 melanoma, 102%; with EKVX NSCLC, 102%; in the test with SN12C renal it was 96.3%; with UO-31 renal it was 69%. Also, the growth is 124% in the test with TK-10 renal; 107% with ACHN renal; 84.4% in the test on CAKI-1 renal; 66.8% in the test with A498 renal; 118% in the test with CCRF-CEM leukemia; 113% in the test with MOLT-4 leukemia.

As to `O=c1oc2ccc(F)cc2c(=O)n1-c1ccc(Br)cc1F`, the growth in the test with HT29 colon is 32.6%; with SNB-75 CNS, -15.7% (active); in the test on SNB-19 CNS it was 17.1%; in the test with U251 CNS it was 2.06% (active); in the test on PC-3 prostate, -2.97% (active); with UACC-62 melanoma it was -6.65% (active). The growth is 13.5% in the test on LOX IMVI melanoma; 11.1% with SK-MEL-28 melanoma; -30.2% (active) with SK-MEL-2 melanoma; 7.09% (active) with EKVX NSCLC; -4.08% (active) in the test on SN12C renal; 5.26% (active) in the test on UO-31 renal. Also, the growth was 3.34% (active) in the test on TK-10 renal; 2.25% (active) in the test with ACHN renal; -14.8% (active) in the test on CAKI-1 renal; -55.4% (active) in the test with A498 renal; 11.1% in the test on CCRF-CEM leukemia; -7.7% (active) in the test with MOLT-4 leukemia.
